Records with an inconclusive call do not appear. A call without a number means that no potency is given here. Values without a mark were called inactive. The source made the active and inactive calls. Calls follow the shape of the dose curve; as a rule, active = well fitted curve in the direction sought with a large enough effect in the repeat runs; inconclusive = weak or mixed curves; inactive = no such curve, though single readings can be large; an effect the other way counts as inactive or inconclusive.
What was measured:
[1] = qHTS RealTime-Glo MT Cell Viability Assay in HEK293 cells - 16 hour (AID 1224872); also: nearly all actives have a fitted effect of over 50% in size; also: potency is read from the fitted curve at half-maximal effect
Procedure, shortened: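 Homogeneous bioluminescent viability format in HEK293 cells (600 cells/well). Following 5 h at 37 C/5% CO2, 23 nL compound was pintooled; the signal was measured repeatedly during 40 h incubation.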

[2] = qHTS RealTime-Glo MT Cell Viability Assay in HepG2 cells - 8 hour (AID 1224873); also: nearly all actives have a fitted effect of over 55% in size
Procedure, shortened: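 HepG2 cells (600/well) mixed with RealTime-Glo MT reagent, settled 5 h at 37 C/5% CO2 before compound addition. Nonlytic NanoLuc luminescence from viable-cell prosubstrate reduction read repeatedly during 40 h treatment at 37 C.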

[3] = qHTS RealTime-Glo MT Cell Viability Assay in HEK293 cells - 40 hour (AID 1224874); details: RealTime-Glo luminescence; max response: active compounds read low; also: nearly all actives have a fitted effect of over 50% in size; also: potency is read from the fitted curve at half-maximal effect
Procedure, shortened: (§1)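 qHTS format; HEK293 cells with NanoLuc/prosubstrate reagent, 37 C/5% CO2 for 5 h pre-dosing; compounds 23 nL in DMSO; luminescence at each time point reflects viable cells.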

[4] = A CellTox Green Cytotoxicity Assay to monitor cytotoxicity in HEK293 cells - 24 hour (AID 1224875); also: nearly all actives have a fitted effect of over 45% in size; also: potency is read from the fitted curve at half-maximal effect
Procedure, shortened: (§2)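 Each value comes from one timepoint of a single continuous run in which HEK293 cells with CellTox Green were exposed to compound for up to 40 h at 37 C, dye fluorescence rising with cell death.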

[5] = A CellTox Green Cytotoxicity Assay to monitor cytotoxicity in HepG2 cells - 16 hour (AID 1224876); also: nearly all actives have a fitted effect of over 45% in size; also: potency is read from the fitted curve at half-maximal effect
Procedure, shortened: (§3)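 Continuous culture of HepG2 cells with a membrane-impermeant DNA dye; rising fluorescence marks dead cells. Compound exposure lasted up to 40 h at 37 C, with reads every 8 h from 0 h.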

[6] = qHTS RealTime-Glo MT Cell Viability Assay in HepG2 cells - 32 hour (AID 1224877); also: nearly all actives have a fitted effect of over 55% in size
Procedure, shortened: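 Cell number in HepG2 cultures estimated from NanoLuc luminescence generated by metabolic reduction of a prosubstrate by living cells. The homogeneous, nonlytic format allowed repeated reads at 0, 8, 16, 24, 32 and 40 h of compound exposure.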

[7] = A CellTox Green Cytotoxicity Assay to monitor cytotoxicity in HepG2 cells - 24 hour (AID 1224878); also: nearly all actives have a fitted effect of over 45% in size; also: potency is read from the fitted curve at half-maximal effect
Procedure, shortened: as §3

[8] = A CellTox Green Cytotoxicity Assay to monitor cytotoxicity in HepG2 cells - 40 hour (AID 1224879); also: nearly all actives have a fitted effect of over 40% in size; also: potency is read from the fitted curve at half-maximal effect
Procedure, shortened: as §3

[9] = A CellTox Green Cytotoxicity Assay to monitor cytotoxicity in HEK293 cells - 32 hour (AID 1224881); also: nearly all actives have a fitted effect of over 40% in size; also: potency is read from the fitted curve at half-maximal effect
Procedure, shortened: as §2

[10] = qHTS RealTime-Glo MT Cell Viability Assay in HEK293 cells - 0 hour (AID 1224880); also: top concentration of the series differs between compounds; nearly all actives have a fitted effect of over 45% in size
Procedure, shortened: as §1

| SMILES | Potency [1] | Potency [2] | max response [3] [%] | Potency [4] | Potency [5] | Potency [6] | Potency [7] | Potency [8] | Potency [9] | Potency [10] | Potency [3] |
| --- | --- | --- | --- | --- | --- | --- | --- | --- | --- | --- | --- |
| CC(O)Cn1cnc2c1c(=O)n(C)c(=O)n2C (configuration not stated) | inactive | inactive | 5.1 | inactive | inactive | inactive | inactive | inactive | inactive |  |  |
| O=NN(CCCl)C(=O)NCCCl | inactive | inactive | 8.5 | inactive | 4.77 µM (active) | inactive | 4.77 µM (active) |  | inactive | inactive |  |
| CC(C)Cc1ccc(CC(=O)O)cc1 | inactive | inactive | 4.43 | 10.7 µM (active) | 19 µM (active) | inactive | 19 µM (active) | 21.3 µM (active) | 10.7 µM (active) | inactive |  |
| Cc1c[nH]c2ccccc12 | inactive | inactive | 17.2 | inactive | inactive | inactive | inactive | inactive | inactive | inactive |  |
| CCCCCCC(O)CCCCCCCCCCC(=O)OC (configuration not stated) | inactive | inactive | -16.2 | inactive | inactive | inactive | inactive | inactive | inactive | inactive |  |
| CCCCCCOC(=O)CCCCC | inactive | inactive | 0.369 | inactive | inactive | inactive | inactive | inactive | inactive | inactive |  |
| C[C@@H]1C[C@H]2[C@@H]3CCC4=CC(=O)C=C[C@]4(C)[C@@]3(F)[C@@H](O)C[C@]2(C)[C@@]1(O)C(=O)COP(=O)(O)O | inactive | inactive | -21.2 | inactive | inactive | inactive | inactive | inactive | inactive |  |  |
| O=C(Nc1ccc(C(=O)O)c(O)c1)c1ccccc1 | inactive | inactive | 8.29 | inactive | inactive | inactive | inactive | inactive | inactive |  |  |
| N[C@@H](Cc1cc(I)c(O)c(I)c1)C(=O)O | inactive | inactive | 3.01 | inactive | inactive | inactive | inactive | inactive | inactive | inactive |  |
| Nc1ccn([C@H]2CS[C@@H](CO)O2)c(=O)n1 | inactive | inactive | -7.77 | inactive | inactive | inactive | inactive | inactive | inactive | inactive |  |
| CN1C(CSCC(F)(F)F)Nc2cc(Cl)c(S(N)(=O)=O)cc2S1(=O)=O (configuration not stated) | 19 µM (active) | inactive |  | inactive | inactive | inactive | inactive | inactive | inactive | inactive | 21.3 µM (active) |
| CC(C)c1ccc(C(=O)N=C(N)N)cc1S(C)(=O)=O | inactive | inactive | 18.4 | inactive | inactive | inactive | inactive | inactive | inactive |  |  |
| CCCCC[C@H](O)/C=C/[C@H]1[C@H](O)CC(=O)[C@@H]1C/C=C\CCCC(=O)O | inactive | inactive | 19.7 | inactive | inactive | inactive | inactive | inactive | inactive | inactive |  |
| CCN(CC)CCNC(=O)c1cc(Cl)c(N)cc1OC | inactive | inactive | -5.88 | inactive | inactive | inactive | inactive | inactive | inactive | inactive |  |
| CC(CCc1ccc(O)cc1)NCCc1ccc(O)c(O)c1 (configuration not stated) | inactive | inactive | -18.1 | inactive | inactive | inactive | inactive | inactive | inactive |  |  |
| CC(C)(C)CCCCCCOC(=O)c1ccccc1C(=O)OCCCCCCC(C)(C)C | inactive | inactive | 7.13 | inactive | inactive | inactive | inactive | inactive | inactive |  |  |
| FC(F)(F)C(F)(F)C(F)(F)C(F)(F)CCI | inactive | inactive | -4.67 | inactive | inactive | inactive | inactive | inactive | inactive |  |  |
| NC(=O)c1ccccc1[N+](=O)[O-] | inactive | inactive | 13.7 | inactive | inactive | inactive | inactive | inactive | 1.78 µM (active) | inactive |  |
| O=C(O)CN1C(=O)c2cccc3cccc(c23)C1=O | inactive | inactive | 9 | inactive | inactive | inactive | inactive | inactive | inactive | inactive |  |
| Cc1ccccc1S(N)(=O)=O | inactive | inactive | 8.27 | inactive | inactive | inactive | inactive | inactive | inactive | inactive |  |

| SMILES | Potency [1] | Potency [2] | max response [3] [%] | Potency [4] | Potency [5] | Potency [6] | Potency [7] | Potency [8] | Potency [9] | Potency [10] | Potency [3] |
| --- | --- | --- | --- | --- | --- | --- | --- | --- | --- | --- | --- |
| CC[C@@H](CO)NCCN[C@@H](CC)CO | inactive | inactive | 5.04 | inactive | inactive | inactive | inactive | inactive | inactive | inactive |  |
| C=CC(=O)NC(C)C | inactive | inactive | 9.7 | inactive | inactive | inactive | inactive | inactive | inactive |  |  |
| O=C(O)c1ccc(O)cc1O | inactive | inactive | -2.47 | inactive | inactive | inactive | inactive | inactive | inactive | inactive |  |
| CCN(CC)c1ccc(C(=C2C=CC(=[N+](CC)CC)C=C2)c2ccc(S(=O)(=O)O)cc2S(=O)(=O)[O-])cc1 | inactive | inactive | -1.18 | inactive | inactive | inactive | inactive | inactive | inactive | inactive |  |
| Cc1ccc(N(CC2=NCCN2)c2cccc(O)c2)cc1 | inactive | inactive | -23.3 | inactive | inactive | inactive | inactive | inactive | inactive |  |  |
| CC(C)C1CCC(C(=O)N[C@H](Cc2ccccc2)C(=O)O)CC1 (some centres not stated) | inactive | inactive | 3 | inactive | inactive | inactive | inactive | inactive | inactive |  |  |
| CC(=O)OC(C)C[N+](C)(C)C (configuration not stated) | inactive | inactive | -1.13 | inactive | inactive | inactive | inactive |  |  | inactive |  |
| O=C(O)CCCc1c[nH]c2ccccc12 | inactive | inactive | -0.277 | inactive | inactive | inactive | 17.4 µM (active) |  | inactive | inactive |  |
| CCN(Cc1cccc(S(=O)(=O)O)c1)c1ccc(C(=C2C=CC(=[N+](CC)Cc3cccc(S(=O)(=O)O)c3)C=C2)c2ccccc2S(=O)(=O)[O-])cc1 | inactive | inactive | -0.266 | inactive | inactive | inactive | inactive | inactive | inactive |  |  |
| CC(CO)(CO)C(=O)O | inactive | inactive | 0.0251 | inactive | inactive | inactive | inactive | inactive | inactive |  |  |
| Nc1ccc(S(=O)(=O)NCc2ccccc2)cc1 | inactive | inactive | -2.82 | inactive | inactive | inactive | inactive | inactive | inactive | inactive |  |
| CC(C)(O)CCc1ccccc1 | inactive | inactive | -8.47 | inactive | inactive | inactive | inactive | inactive | inactive | inactive |  |
| O=C1OC[C@H](Cc2cccc(O)c2)[C@H]1Cc1cccc(O)c1 | inactive | inactive | -19.7 | inactive | inactive | inactive | inactive | inactive | inactive |  |  |
| CC1CCC(C(C)CS)CC1S (configuration not stated) | inactive | inactive | 10.8 | 43.6 µM (active) | inactive | inactive | inactive | inactive | 49 µM (active) | inactive |  |
| Oc1cccc2[nH]ccc12 | inactive | inactive | 12.2 | inactive | inactive | inactive | inactive | inactive | inactive | inactive |  |
| Cc1cccc(C)c1NC(=O)c1cc(S(N)(=O)=O)c(Cl)cc1O | inactive | inactive | 1.94 | inactive |  | inactive | inactive | inactive | inactive |  |  |
| CC(C)C(=O)OCCOc1ccccc1 | inactive | inactive | 2.62 | inactive |  | inactive | inactive | inactive | inactive |  |  |
| CCCCCCCCCCCCCCCC(=O)OCC | inactive | inactive | 0.513 | inactive |  | inactive | inactive | inactive |  |  |  |
| CCO[Si](C)(CCCOCC1CO1)OCC (configuration not stated) | inactive | inactive | 13.3 | inactive |  | inactive | inactive | inactive | inactive | inactive |  |
| Oc1ccc2c(c1)Cc1ccccc1-2 | 21.9 µM (active) | inactive |  | inactive |  | inactive |  |  | inactive | inactive | 19.5 µM (active) |

Source: PubChem BioAssay (Tox21)
